Test results as given in publication PMC12820563, “FoxP3 forms a head-to-head dimer in vivo and stabilizes its multimerization on adjacent microsatellites”.
In all, about 16,000 sequences were measured (“rpm ratio (pull-down/input)”: median about 0.94, highest 2% from about 1.7 on). The sample holds the highest values, similar sequences and a random draw of the others, so the mix is not that of the screen.

molecular target: T1, MBP-FoxP1dN (Mus musculus, UniProt P58462 326-579); experiment: PD-seq (MBP pull-down with sequencing); 20 mM Tris-HCl pH 7.5, 100 mM NaCl, 1.5 mM MgCl2, 0.4 uM protein, 0.1 uM dsDNA library, 30 min, room temperature, amylose pull-down; high values mean tight binding; conditions: protein: recombinant; tags: His6-MBP; chain copies: 2; dsDNA, one strand shown
T1 sequence: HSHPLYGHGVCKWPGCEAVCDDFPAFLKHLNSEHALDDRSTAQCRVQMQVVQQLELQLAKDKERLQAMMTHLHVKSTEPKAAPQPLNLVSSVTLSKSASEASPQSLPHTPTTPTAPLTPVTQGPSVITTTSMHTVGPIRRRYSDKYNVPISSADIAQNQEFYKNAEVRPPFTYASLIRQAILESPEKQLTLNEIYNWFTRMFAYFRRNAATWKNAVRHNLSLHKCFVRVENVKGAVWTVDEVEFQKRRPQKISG
How it was run: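 Binding is given as reads-per-million enrichment, pull-down over input, with replicates pooled. The bait was an N-terminus-lacking mouse FoxP3 or FoxP1 fragment with a His6-MBP tag, expressed in E. coli and used at 0.4 µM with 0.1 µM Klenow-filled degenerate double-stranded DNA library for 30 min at room temperature in Tris pH 7.5 buffer with NaCl and MgCl2. Amylose resin pull-down with three washes was followed by proteinase K release, PCR barcoding and Illumina sequencing.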

Sequence	binding signal
GATGATTGTTCTCCCAGCTGATGAATTTCTACGATCGAGTAAACAAATTTTCCTAATCTTTCTGTTCAAGCGCCATCTAC	0.948 RPM ratio (pull-down/input)
GATGATTGTTCTCCCAGCTGATGAATTTTTTTCATCGAGTAAACAAATTTTCCTAATCTTTCTGTTCAAGCGCCATCTAC	1.02 RPM ratio (pull-down/input)
GATGATTGTTCTCCCAGCTGATGAATTTCATAAATCGAGTAAACAAATTTTCCTAATCTTTCTGTTCAAGCGCCATCTAC	1.05 RPM ratio (pull-down/input)
GATGATTGTTCTCCCAGCTGATGAATTCCTAGGTTCGAGTAAACAAATTTTCCTAATCTTTCTGTTCAAGCGCCATCTAC	0.762 RPM ratio (pull-down/input)
GATGATTGTTCTCCCAGCTGATGAATTGATATTATCGAGTAAACAAATTTTCCTAATCTTTCTGTTCAAGCGCCATCTAC	1.92 RPM ratio (pull-down/input)
GATGATTGTTCTCCCAGCTGATGAATTGCAAAAATCGAGTAAACAAATTTTCCTAATCTTTCTGTTCAAGCGCCATCTAC	1.55 RPM ratio (pull-down/input)
GATGATTGTTCTCCCAGCTGATGAATTTAAAACATCGAGTAAACAAATTTTCCTAATCTTTCTGTTCAAGCGCCATCTAC	1.37 RPM ratio (pull-down/input)
GATGATTGTTCTCCCAGCTGATGAATTGTTATTGTCGAGTAAACAAATTTTCCTAATCTTTCTGTTCAAGCGCCATCTAC	3.45 RPM ratio (pull-down/input)
GATGATTGTTCTCCCAGCTGATGAATTGATTATATCGAGTAAACAAATTTTCCTAATCTTTCTGTTCAAGCGCCATCTAC	1.26 RPM ratio (pull-down/input)
GATGATTGTTCTCCCAGCTGATGAATTTCTCTATTCGAGTAAACAAATTTTCCTAATCTTTCTGTTCAAGCGCCATCTAC	0.936 RPM ratio (pull-down/input)
GATGATTGTTCTCCCAGCTGATGAATTTATCGTATCGAGTAAACAAATTTTCCTAATCTTTCTGTTCAAGCGCCATCTAC	1.22 RPM ratio (pull-down/input)
GATGATTGTTCTCCCAGCTGATGAATTTCGAGTTTCGAGTAAACAAATTTTCCTAATCTTTCTGTTCAAGCGCCATCTAC	0.851 RPM ratio (pull-down/input)
GATGATTGTTCTCCCAGCTGATGAATTACTGACCTCGAGTAAACAAATTTTCCTAATCTTTCTGTTCAAGCGCCATCTAC	0.91 RPM ratio (pull-down/input)
GATGATTGTTCTCCCAGCTGATGAATTCTGAACATCGAGTAAACAAATTTTCCTAATCTTTCTGTTCAAGCGCCATCTAC	0.898 RPM ratio (pull-down/input)
GATGATTGTTCTCCCAGCTGATGAATTTATTCTGTCGAGTAAACAAATTTTCCTAATCTTTCTGTTCAAGCGCCATCTAC	1.12 RPM ratio (pull-down/input)
GATGATTGTTCTCCCAGCTGATGAATTGTGTATTTCGAGTAAACAAATTTTCCTAATCTTTCTGTTCAAGCGCCATCTAC	1.75 RPM ratio (pull-down/input)
GATGATTGTTCTCCCAGCTGATGAATTATGTTTTTCGAGTAAACAAATTTTCCTAATCTTTCTGTTCAAGCGCCATCTAC	2.19 RPM ratio (pull-down/input)
GATGATTGTTCTCCCAGCTGATGAATTGGTAGGCTCGAGTAAACAAATTTTCCTAATCTTTCTGTTCAAGCGCCATCTAC	0.819 RPM ratio (pull-down/input)
GATGATTGTTCTCCCAGCTGATGAATTTCGGTTCTCGAGTAAACAAATTTTCCTAATCTTTCTGTTCAAGCGCCATCTAC	0.825 RPM ratio (pull-down/input)
GATGATTGTTCTCCCAGCTGATGAATTATGGTTTTCGAGTAAACAAATTTTCCTAATCTTTCTGTTCAAGCGCCATCTAC	1.24 RPM ratio (pull-down/input)
GATGATTGTTCTCCCAGCTGATGAATTTTTGCTTTCGAGTAAACAAATTTTCCTAATCTTTCTGTTCAAGCGCCATCTAC	1.83 RPM ratio (pull-down/input)

Sequence	binding signal
GATGATTGTTCTCCCAGCTGATGAATTGACCATGTCGAGTAAACAAATTTTCCTAATCTTTCTGTTCAAGCGCCATCTAC	0.875 RPM ratio (pull-down/input)
GATGATTGTTCTCCCAGCTGATGAATTATTGTTTTCGAGTAAACAAATTTTCCTAATCTTTCTGTTCAAGCGCCATCTAC	2.83 RPM ratio (pull-down/input)
GATGATTGTTCTCCCAGCTGATGAATTGACCGAGTCGAGTAAACAAATTTTCCTAATCTTTCTGTTCAAGCGCCATCTAC	0.835 RPM ratio (pull-down/input)
GATGATTGTTCTCCCAGCTGATGAATTGTTTACATCGAGTAAACAAATTTTCCTAATCTTTCTGTTCAAGCGCCATCTAC	2.91 RPM ratio (pull-down/input)
GATGATTGTTCTCCCAGCTGATGAATTTGGTTATTCGAGTAAACAAATTTTCCTAATCTTTCTGTTCAAGCGCCATCTAC	1.15 RPM ratio (pull-down/input)
GATGATTGTTCTCCCAGCTGATGAATTTGATGCGTCGAGTAAACAAATTTTCCTAATCTTTCTGTTCAAGCGCCATCTAC	1.13 RPM ratio (pull-down/input)
GATGATTGTTCTCCCAGCTGATGAATTAGAAGCTTCGAGTAAACAAATTTTCCTAATCTTTCTGTTCAAGCGCCATCTAC	0.996 RPM ratio (pull-down/input)
GATGATTGTTCTCCCAGCTGATGAATTCATATTGTCGAGTAAACAAATTTTCCTAATCTTTCTGTTCAAGCGCCATCTAC	1.9 RPM ratio (pull-down/input)
GATGATTGTTCTCCCAGCTGATGAATTCTGTGTATCGAGTAAACAAATTTTCCTAATCTTTCTGTTCAAGCGCCATCTAC	1.79 RPM ratio (pull-down/input)
GATGATTGTTCTCCCAGCTGATGAATTGTTAAACTCGAGTAAACAAATTTTCCTAATCTTTCTGTTCAAGCGCCATCTAC	1.1 RPM ratio (pull-down/input)
GATGATTGTTCTCCCAGCTGATGAATTTGTTATCTCGAGTAAACAAATTTTCCTAATCTTTCTGTTCAAGCGCCATCTAC	1.76 RPM ratio (pull-down/input)
GATGATTGTTCTCCCAGCTGATGAATTAATGTAATCGAGTAAACAAATTTTCCTAATCTTTCTGTTCAAGCGCCATCTAC	1.68 RPM ratio (pull-down/input)
GATGATTGTTCTCCCAGCTGATGAATTTTTTATCTCGAGTAAACAAATTTTCCTAATCTTTCTGTTCAAGCGCCATCTAC	0.997 RPM ratio (pull-down/input)
GATGATTGTTCTCCCAGCTGATGAATTACCAATATCGAGTAAACAAATTTTCCTAATCTTTCTGTTCAAGCGCCATCTAC	1.79 RPM ratio (pull-down/input)
GATGATTGTTCTCCCAGCTGATGAATTTGGGATGTCGAGTAAACAAATTTTCCTAATCTTTCTGTTCAAGCGCCATCTAC	0.922 RPM ratio (pull-down/input)
GATGATTGTTCTCCCAGCTGATGAATTTCCGTCGTCGAGTAAACAAATTTTCCTAATCTTTCTGTTCAAGCGCCATCTAC	0.841 RPM ratio (pull-down/input)
GATGATTGTTCTCCCAGCTGATGAATTTATTTTTTCGAGTAAACAAATTTTCCTAATCTTTCTGTTCAAGCGCCATCTAC	1.41 RPM ratio (pull-down/input)
GATGATTGTTCTCCCAGCTGATGAATTTGTACTCTCGAGTAAACAAATTTTCCTAATCTTTCTGTTCAAGCGCCATCTAC	1.15 RPM ratio (pull-down/input)
GATGATTGTTCTCCCAGCTGATGAATTCGAGTGGTCGAGTAAACAAATTTTCCTAATCTTTCTGTTCAAGCGCCATCTAC	0.752 RPM ratio (pull-down/input)
GATGATTGTTCTCCCAGCTGATGAATTTCAGTTATCGAGTAAACAAATTTTCCTAATCTTTCTGTTCAAGCGCCATCTAC	1.02 RPM ratio (pull-down/input)
GATGATTGTTCTCCCAGCTGATGAATTGCTCTTCTCGAGTAAACAAATTTTCCTAATCTTTCTGTTCAAGCGCCATCTAC	0.889 RPM ratio (pull-down/input)

Sequence	binding signal
GATGATTGTTCTCCCAGCTGATGAATTGATGACGTCGAGTAAACAAATTTTCCTAATCTTTCTGTTCAAGCGCCATCTAC	1.06 RPM ratio (pull-down/input)
GATGATTGTTCTCCCAGCTGATGAATTAGTGTCGTCGAGTAAACAAATTTTCCTAATCTTTCTGTTCAAGCGCCATCTAC	0.949 RPM ratio (pull-down/input)
GATGATTGTTCTCCCAGCTGATGAATTCCTAATCTCGAGTAAACAAATTTTCCTAATCTTTCTGTTCAAGCGCCATCTAC	0.834 RPM ratio (pull-down/input)
GATGATTGTTCTCCCAGCTGATGAATTGGAACGTTCGAGTAAACAAATTTTCCTAATCTTTCTGTTCAAGCGCCATCTAC	0.904 RPM ratio (pull-down/input)
GATGATTGTTCTCCCAGCTGATGAATTAAGGGTTTCGAGTAAACAAATTTTCCTAATCTTTCTGTTCAAGCGCCATCTAC	0.875 RPM ratio (pull-down/input)
GATGATTGTTCTCCCAGCTGATGAATTATGTGTGTCGAGTAAACAAATTTTCCTAATCTTTCTGTTCAAGCGCCATCTAC	1.4 RPM ratio (pull-down/input)
GATGATTGTTCTCCCAGCTGATGAATTCTTTAGGTCGAGTAAACAAATTTTCCTAATCTTTCTGTTCAAGCGCCATCTAC	0.821 RPM ratio (pull-down/input)
GATGATTGTTCTCCCAGCTGATGAATTGGGTATCTCGAGTAAACAAATTTTCCTAATCTTTCTGTTCAAGCGCCATCTAC	0.935 RPM ratio (pull-down/input)
GATGATTGTTCTCCCAGCTGATGAATTTCCTGTTTCGAGTAAACAAATTTTCCTAATCTTTCTGTTCAAGCGCCATCTAC	0.949 RPM ratio (pull-down/input)
GATGATTGTTCTCCCAGCTGATGAATTATCGTTATCGAGTAAACAAATTTTCCTAATCTTTCTGTTCAAGCGCCATCTAC	1.11 RPM ratio (pull-down/input)
GATGATTGTTCTCCCAGCTGATGAATTAACCTGCTCGAGTAAACAAATTTTCCTAATCTTTCTGTTCAAGCGCCATCTAC	0.79 RPM ratio (pull-down/input)
GATGATTGTTCTCCCAGCTGATGAATTACACGCGTCGAGTAAACAAATTTTCCTAATCTTTCTGTTCAAGCGCCATCTAC	1.18 RPM ratio (pull-down/input)
GATGATTGTTCTCCCAGCTGATGAATTTAGTTTTTCGAGTAAACAAATTTTCCTAATCTTTCTGTTCAAGCGCCATCTAC	1.19 RPM ratio (pull-down/input)
GATGATTGTTCTCCCAGCTGATGAATTTGTGAGCTCGAGTAAACAAATTTTCCTAATCTTTCTGTTCAAGCGCCATCTAC	0.999 RPM ratio (pull-down/input)
GATGATTGTTCTCCCAGCTGATGAATTACAATTGTCGAGTAAACAAATTTTCCTAATCTTTCTGTTCAAGCGCCATCTAC	1.4 RPM ratio (pull-down/input)
GATGATTGTTCTCCCAGCTGATGAATTTAGGAGATCGAGTAAACAAATTTTCCTAATCTTTCTGTTCAAGCGCCATCTAC	0.968 RPM ratio (pull-down/input)
GATGATTGTTCTCCCAGCTGATGAATTCGGTAGATCGAGTAAACAAATTTTCCTAATCTTTCTGTTCAAGCGCCATCTAC	0.874 RPM ratio (pull-down/input)
GATGATTGTTCTCCCAGCTGATGAATTCGCACAATCGAGTAAACAAATTTTCCTAATCTTTCTGTTCAAGCGCCATCTAC	1.15 RPM ratio (pull-down/input)
GATGATTGTTCTCCCAGCTGATGAATTACAGTTGTCGAGTAAACAAATTTTCCTAATCTTTCTGTTCAAGCGCCATCTAC	1.46 RPM ratio (pull-down/input)
GATGATTGTTCTCCCAGCTGATGAATTGTGTTTTTCGAGTAAACAAATTTTCCTAATCTTTCTGTTCAAGCGCCATCTAC	2.33 RPM ratio (pull-down/input)
GATGATTGTTCTCCCAGCTGATGAATTATTGGCTTCGAGTAAACAAATTTTCCTAATCTTTCTGTTCAAGCGCCATCTAC	1.1 RPM ratio (pull-down/input)
